# Reference: paper PMC7819943, “Rice protein-binding microarrays: a tool to detect cis-acting elements near promoter regions in rice”
# In all, about 68,000 sequences were measured (“fluorescence intensity (a.u.)”: median about 9,100, highest 2% from about 16,000 on). The entries come from a sample that favours the highest values as a whole.
# Molecular target: OsWRKY34 (Oryza sativa, UniProt Q0JBA9 1-250)
# Assay: protein-binding microarray (RPBM); PBS, 2% BSA, 51.3 ng/ul salmon testes DNA, 50 uM zinc acetate, 200 nM TF, 25 C, 1 h; high values mean tight binding
# Settings: protein: recombinant; tags: N-terminal polyhistidine and DsRed monomer fusion (pET32a); label: CyDye5-dUTP incorporated in the synthesized complementary strand; 3' TTTTT single-stranded linker to array surface; dsDNA, one strand shown
# Summary of the method: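 Polyhistidine-tagged DsRed fusions of transcription factors, joined at the N-terminus, were expressed in E. coli BL21-CodonPlus and isolated on Ni–NTA. They were incubated at 200 nM for 1 h at 25 °C on a custom Agilent array, double-stranded and BSA-blocked, in PBS with 2% BSA, salmon testes DNA and 50 µM zinc acetate. The binding signal is per-feature fluorescence intensity (arbitrary units) read on an Axon 4000B scanner after washing.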
# Chain of OsWRKY34 (Q0JBA9 entry or part of it): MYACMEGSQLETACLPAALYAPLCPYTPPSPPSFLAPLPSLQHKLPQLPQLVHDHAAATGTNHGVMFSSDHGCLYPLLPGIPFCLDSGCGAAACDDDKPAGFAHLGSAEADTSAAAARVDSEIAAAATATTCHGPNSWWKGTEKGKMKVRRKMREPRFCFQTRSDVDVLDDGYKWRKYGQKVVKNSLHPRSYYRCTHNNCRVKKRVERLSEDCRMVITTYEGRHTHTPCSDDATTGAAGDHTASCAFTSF
row,Sequence,binding signal
1,CACCGCCATCTTCCTCTTCTTCTTCGTCGTCGTGGTTGGCCGGAGTCACCTAGTGCAG,11100 fluorescence intensity (a.u.)
2,GGGAGTGTGGAGGTGTTGTGCTGCGGCGTGGGTGTGTTGGCGGAGTCACCTAGTGCAG,8640 fluorescence intensity (a.u.)
3,TCCTCTTCTTTTCTCTCCCTCCGCCACTCGACGCCCAACCCGGAGTCACCTAGTGCAG,9310 fluorescence intensity (a.u.)
4,AGTATAACTTTTTTTTTGTCACTCTGTTATCTCACATCTGCGGAGTCACCTAGTGCAG,8760 fluorescence intensity (a.u.)
5,GGTTTCTTCTCATTCTTCTTTTTTTCCTTTTTTCTACACGCGGAGTCACCTAGTGCAG,14000 fluorescence intensity (a.u.)
6,GTCTTTTCTTCAAGGTTATCTTTTTTGTCCCTTTTTTATTCGGAGTCACCTAGTGCAG,15200 fluorescence intensity (a.u.)
7,AATAAGACGAAAAGTCAAACGTTTGTCAAAAAGTCAACGGCGGAGTCACCTAGTGCAG,8290 fluorescence intensity (a.u.)
8,CCTCGACCTCTCGCTACTCCAGGCGCCGCCCCATCAGATGCGGAGTCACCTAGTGCAG,8200 fluorescence intensity (a.u.)
9,GTGCAGTTTATACATTAACATGTTAATCCCACTTTACTACCGGAGTCACCTAGTGCAG,10300 fluorescence intensity (a.u.)
10,ATTATACGTTAATGGCTTTCTCGTTTTGTATACGCTGATTCGGAGTCACCTAGTGCAG,9600 fluorescence intensity (a.u.)
11,TTGTTCTTTTTGGTCTGGTTTTTTTGTGGTTTCTTGATTGCGGAGTCACCTAGTGCAG,9010 fluorescence intensity (a.u.)
12,GGTTAGGGTTTGGGGTGGGGAGGGGTGGATGCGCGTGGGCCGGAGTCACCTAGTGCAG,21600 fluorescence intensity (a.u.)
13,CTCCCTCTGTTTCAAAATATTTGACACTGTTGACTTTTTACGGAGTCACCTAGTGCAG,11000 fluorescence intensity (a.u.)
14,GCCTTTTCTTGACTCGGTGGTGGGAGGGGAATTTTCGTGACGGAGTCACCTAGTGCAG,27000 fluorescence intensity (a.u.)
15,GGCTTTGTATTTTGGTGTTGAGTCCCTTCCATACAAGAACCGGAGTCACCTAGTGCAG,8040 fluorescence intensity (a.u.)
16,ATCGCCATATAGGCGCCACGTGGAACGAAGACTCGGTCAACGGAGTCACCTAGTGCAG,9350 fluorescence intensity (a.u.)
17,CCGCCGCCGCCGCCGCCGACCTTGTCACTCCGGCCGCTGCCGGAGTCACCTAGTGCAG,9390 fluorescence intensity (a.u.)
18,CAAGTCACGTATAAAATATTAATCATGTTTTATCATCTAACGGAGTCACCTAGTGCAG,8050 fluorescence intensity (a.u.)
19,TGTTGGTGAATGGTAATTTTTTGGGTTGATATGTTGCTGACGGAGTCACCTAGTGCAG,9580 fluorescence intensity (a.u.)
20,ATTTCAGGCCCACTAGTCCGCTCTTCCTCTTCTTTTTTTTCGGAGTCACCTAGTGCAG,9840 fluorescence intensity (a.u.)
21,GGGCTGTTGTGTGTGTGTTTTGCGACGTGCCGTGCTGGGCCGGAGTCACCTAGTGCAG,8290 fluorescence intensity (a.u.)
22,GGGATGGGTAGGGGTGGGTTGTGCTGTATTATACTACACCCGGAGTCACCTAGTGCAG,19200 fluorescence intensity (a.u.)
23,CGGCCCAAGCTTCATTGACAAATTGTCTTGAATTTGTACACGGAGTCACCTAGTGCAG,8510 fluorescence intensity (a.u.)

row,Sequence,binding signal
1,AATTTTGTATATTCGTTTGCACGTTTTTAAAACTCCTAAACGGAGTCACCTAGTGCAG,65500 fluorescence intensity (a.u.)
2,AATGTATGACGCCGTTGACTTTTTAACAAATATTTGACATCGGAGTCACCTAGTGCAG,20300 fluorescence intensity (a.u.)
3,ACCTCGGTAATAAAAGATGATCTAACGTAAAATTTATTATCGGAGTCACCTAGTGCAG,23300 fluorescence intensity (a.u.)
4,CCATCTCCTTCAGCCTTCGCTTCATCTGGTCGAGCTCCTGCGGAGTCACCTAGTGCAG,9080 fluorescence intensity (a.u.)
5,GAGGTGGCTGGAGTGGGGTTTAGTGTTGGTTGTTAGGGATCGGAGTCACCTAGTGCAG,13500 fluorescence intensity (a.u.)
6,CCTTTTTAGTCGGACTTCTTTTTCTTTTTTACCGACTTTGCGGAGTCACCTAGTGCAG,10300 fluorescence intensity (a.u.)
7,TTAATTTCACGGTTTCATCTCGACATCTCATCATCTGTTTCGGAGTCACCTAGTGCAG,12100 fluorescence intensity (a.u.)
8,GACCTACGTCACCACCTTGCATGTCCCACGCGGAGCTCCACGGAGTCACCTAGTGCAG,9230 fluorescence intensity (a.u.)
9,TGCAGATATTGGCATCGATTGCTCACTTCAGGTGATTTTTCGGAGTCACCTAGTGCAG,8060 fluorescence intensity (a.u.)
10,GTTGCTTTTGCTGGAGTAGTACTTCTATTTATCTTCAAACCGGAGTCACCTAGTGCAG,9100 fluorescence intensity (a.u.)
11,CTTTTTCCTTGCAATCGTGATTCTTTTTTTTTTCCCTTTTCGGAGTCACCTAGTGCAG,17400 fluorescence intensity (a.u.)
12,TGTTAAAACACCCTTTTTCACTTTTCTAGCCGTTCACTTTCGGAGTCACCTAGTGCAG,9280 fluorescence intensity (a.u.)
13,AAGTGGGTGAGTCCAATAGGTGTGCACGTGAGGGGAGGGGCGGAGTCACCTAGTGCAG,10500 fluorescence intensity (a.u.)
14,AGTACTCCTCCGTTCTAAATTAGATGTCGTTTTGATTTTTCGGAGTCACCTAGTGCAG,8570 fluorescence intensity (a.u.)
15,ATTTCTTTTTGTTGTGTTATCGTGTTGTTTCGTCACTAGTCGGAGTCACCTAGTGCAG,19600 fluorescence intensity (a.u.)
16,ACCTCGGAAAGTACGGGGTTCTCGTCGGCTGGGTGGGTGTCGGAGTCACCTAGTGCAG,11500 fluorescence intensity (a.u.)
17,GTCCCATCACCTTATTTCTCATTTTGATTTACTTTTATCTCGGAGTCACCTAGTGCAG,9330 fluorescence intensity (a.u.)
18,TTCTTCGTTTTTCTGAGTACGATCTCCCAGGGTTATAATCCGGAGTCACCTAGTGCAG,8850 fluorescence intensity (a.u.)
19,AAATGTGGTTTTGATGGTTTCCAACATATATTTATCGGTTCGGAGTCACCTAGTGCAG,8570 fluorescence intensity (a.u.)
20,CTATTATCTCCAGGGTGGGGTGGGGCCCATACGGCCAGGACGGAGTCACCTAGTGCAG,10400 fluorescence intensity (a.u.)
21,ACACTTGGCATTAATCTAATTTAACTTTTTTTTCTTTATCCGGAGTCACCTAGTGCAG,8440 fluorescence intensity (a.u.)
22,ATATCTACTCCCGGTTTCTGCTGGATTCCTTCCTTTTTCTCGGAGTCACCTAGTGCAG,17500 fluorescence intensity (a.u.)
